Results as given in PMC5540273 (PLoS ONE, 2017).

How the values were obtained:
Conditions in all cases: concentration: 1 μM, replicates: in singlicate; n = 1
TRKC = tested on: T1, TRKC
T1 construct: gene NTRK3

TRPM6 = tested on: TRPM6
TSSK1B = tested on: TSSK1B
TSSK3 = tested on: TSSK3
TTK = tested on: TTK
TXK = tested on: TXK
[1] = tested on: TYK2(JH1domain-catalytic)
[2] = tested on: TYK2(JH2domain-pseudokinase)
TYRO3 = tested on: TYRO3
ULK1 = tested on: ULK1
ULK2 = tested on: ULK2
ULK3 = tested on: ULK3
VEGFR2 = tested on: T2, VEGFR2
T2 construct: gene KDR

VPS34 = tested on: T3, VPS34
T3 construct: gene PIK3C3

VRK2 = tested on: VRK2
WEE1 = tested on: WEE1
WEE2 = tested on: WEE2
WNK1 = tested on: WNK1
WNK2 = tested on: WNK2
WNK3 = tested on: WNK3
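Further: KINOMEscan kinase panel screen.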

SMILES	%Inh (TRKC) [%]	%Inh (TRPM6) [%]	%Inh (TSSK1B) [%]	%Inh (TSSK3) [%]	%Inh (TTK) [%]	%Inh (TXK) [%]	%Inh [1] [%]	%Inh [2] [%]	%Inh (TYRO3) [%]	%Inh (ULK1) [%]	%Inh (ULK2) [%]	%Inh (ULK3) [%]	%Inh (VEGFR2) [%]	%Inh (VPS34) [%]	%Inh (VRK2) [%]	%Inh (WEE1) [%]	%Inh (WEE2) [%]	%Inh (WNK1) [%]	%Inh (WNK2) [%]	%Inh (WNK3) [%]
Cn1ccc2ncnc(Oc3ccc(NC(=O)Nc4cccnc4)c(Cl)c3)c21	0	0	0	2	1	0	0	0	0	0	8	0	74	0	0	0	28	0	0	0
N#Cc1ccc(Oc2ccc(Nc3ncnc4cc[nH]c34)cc2Cl)cc1	21	0	0	0	16	2	12	11	0	14	34	30	12	0	3	28	8	0	7	0
CSc1ccc(NC2=C(c3ccccc3Cl)C(=O)NC2=O)cc1 [SB-342411]	0	0	21	10	0	3	0	0	5	10	0	0	0	1	0	2	0	0	3	17
Cl.c1ccc(Cn2ncc3cc(Nc4ncnc5ccccc45)ccc32)cc1 [GW273749]	0	37	0	11	18	11	0	12	0	19	0	5	20	0	0	10	3	3	3	0
Clc1ccc(-c2cc(-c3c[nH]nc3-c3ccccn3)ccn2)cc1 [GW681251]	100	0	13	16	17	0	3	0	0	0	0	1	0	0	11	18	0	16	0	19
CN1CCC(n2cnc(-c3ccc(F)cc3)c2-c2ccnc(NC3CCNCC3)n2)CC1 [SB-229482]	9	0	0	43	0	0	25	34	0	0	4	19	0	50	18	0	30	21	0	49
FC(F)(F)c1cc(Nc2nccc(-c3c(-c4ccc(Cl)cc4)nn4ncccc34)n2)ccc1Cl [GW829351]	0	0	0	0	0	0	6	0	0	0	6	0	0	2	56	9	0	0	0	0
Cn1cc(-c2ccc3c(c2)CCN3C(=O)Cc2cccc(C(F)(F)F)c2)c2c(N)ncnc21 [GSK2606414]	40	0	12	0	22	0	15	0	0	27	0	3	0	22	20	0	19	3	7	0
OCCOCCn1ccc2ncnc(Nc3ccc(Oc4cccc(Cl)c4)c(Cl)c3)c21	0	0	0	0	0	0	0	0	0	0	0	0	0	0	46	0	0	0	0	0
Nc1nc(-c2ccc3c(N)n[nH]c3c2)cc(N2CCCCC2)n1 [GSK2228768]	0	10	0	3	0	0	0	5	0	10	0	0	0	0	0	39	0	0	0	0
